A selection: hits, their analogues and other compounds. The true share with any hit is near 3.5%.
MITF primary – inhibitors of human MITF. AlphaScreen MITF homodimerization, bead proximity signal. inhibition, % at 2.6 µM. hit rate 0.91% among 650,000; in the data active = inhibition above about 50%
FBW7 act – human FBW7 E3 ligase activation, primary screen; Q969H0; AlphaScreen FBW7–phospho-cyclin E peptide binding, activator screen; normalized activity (activation), % at 26.1 µM; hit rate 0.13% among 650,000; AID 1259310; in the data active = normalized activity above about 1.9%;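 note: purified mutant Fbw7 with reduced substrate affinity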
Target sequence (Q969H0 whole entry, looked up): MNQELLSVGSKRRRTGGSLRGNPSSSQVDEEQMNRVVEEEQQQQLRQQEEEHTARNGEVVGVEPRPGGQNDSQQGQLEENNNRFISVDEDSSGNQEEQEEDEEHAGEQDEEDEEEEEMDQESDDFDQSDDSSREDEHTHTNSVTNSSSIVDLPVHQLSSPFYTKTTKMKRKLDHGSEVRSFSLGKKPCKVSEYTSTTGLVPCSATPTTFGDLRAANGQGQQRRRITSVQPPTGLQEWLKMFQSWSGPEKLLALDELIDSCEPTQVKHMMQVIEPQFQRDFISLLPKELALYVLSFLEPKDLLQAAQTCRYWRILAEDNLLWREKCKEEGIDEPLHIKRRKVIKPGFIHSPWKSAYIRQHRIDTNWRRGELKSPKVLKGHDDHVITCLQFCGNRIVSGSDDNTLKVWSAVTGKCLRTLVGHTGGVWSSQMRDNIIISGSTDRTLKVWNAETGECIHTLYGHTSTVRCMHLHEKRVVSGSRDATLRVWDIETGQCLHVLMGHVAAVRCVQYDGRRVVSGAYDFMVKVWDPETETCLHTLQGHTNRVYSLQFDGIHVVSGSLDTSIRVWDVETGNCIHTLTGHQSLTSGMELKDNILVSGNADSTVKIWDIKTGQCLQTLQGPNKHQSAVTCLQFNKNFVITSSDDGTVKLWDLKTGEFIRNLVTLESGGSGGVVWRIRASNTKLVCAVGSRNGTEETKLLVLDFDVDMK
TEAD-YAP block – TEAD-YAP interaction inhibition | hit rate 1.4% among 640,000 | inhibition, % at 9.12 µM | HEK-TIYL cells, TEAD-Gal4/YAP UAS-luciferase luminescence | AID 1259422; in the data active = inhibition above about 32%
GPR151 activ – activates the human receptor GPR151. hit rate 1% among 650,000. AID 1508602. PathHunter beta-arrestin GPR151 cells, luminescence. Q8TDV0. activation, % at 11.2 µM; in the data active = activation above about 4.9%
GPR151 conf act – confirmation of human GPR151 activators; shares compounds with GPR151 activ; GPR151 PathHunter beta-arrestin cells, luminescence, 90 min; % of EA-reagent control over plate median; activation, % at 11.2 µM; 6,700 tested, under 10 active;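 active = mean percent activation across replicates above the confirmation screen cutoff of 4.91%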
GPR119 counter – activates human GPR119 in a GPR151 counter-screen; shares compounds with GPR151 activ; GPR119 PathHunter beta-arrestin cells, luminescence, 90 min; 0 = compound-well median, 100 = enzyme-acceptor control; activation, % at 11.2 µM; hit rate 0.3% among 6,700; AID 1508611;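 active = mean percent activation in the counterscreen above 29.09%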;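 note: counterscreen on off-target GPR119 to flag nonselective hits from the GPR151 activator screen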
Of the large screens only hits and unclear results are named; the others gave an inactive call (follow-up assays come after a bar, where shown); ! = not active in a repeat.

CN(C)c1ccc(/C=C2/C(=O)NC(=S)N(Cc3ccco3)C2=O)cc1	MITF primary 76
Nc1ncnc2c1ccn2[C@@H]1O[C@H](CO)[C@@H](O)[C@H]1O	TEAD-YAP block 100.3, GPR151 activ 7.1 | GPR151 conf act 5.9 | GPR119 counter inactive
N#CCC(=O)NN1Cc2ccccc2C1=N	GPR151 activ 6.8 | GPR151 conf act inactive | GPR119 counter inactive
CCCCNC(=O)N1c2ccc(C)cc2C2CN(C)CCC21 (centres undefined)	GPR151 activ 5.9 | GPR151 conf act inactive | GPR119 counter inactive
O=C(Cn1ncn2cccc2c1=O)N1CCC2(CC1)OCCO2	none
COc1cc(CN2CCN(C(=O)COc3ccccc3)CC2)cc(OC)c1OC	none
O=C(COc1ccc(Br)cc1)N1CCN(CC2CC=CCC2)CC1 (centres undefined)	GPR151 activ 9.7 | GPR151 conf act inactive | GPR119 counter inactive
Cc1ccc(C2CC(c3cccnc3)Nc3ncnn32)cc1 (centres undefined)	none
CC1CCCCC1NC(=O)c1cn(C(C)c2ccccc2F)nn1 (centres undefined)	none
Cc1ccc(CC(=O)N2CCN(Cc3ccc4c(c3)OCO4)CC2)cc1	none
CCOC(=O)CC1=C(C(=O)OCC)C2(C(=O)Nc3ccccc32)C(C(=O)OC)=C(N)O1 (centres undefined)	none
CC(C)(C)CNc1cc(N2CCNCC2)ccc1[N+](=O)[O-]	none
CCc1ccccc1NC(=O)CCc1nc(C2=CCN(C)CC2)no1	none
Cc1ccc(-c2nc(C#N)c(N(C)C3CCN(C)CC3)o2)cc1	none
Cc1ccccc1CN1CCN(CC(C)C)C(CCO)C1 (centres undefined)	none
Cc1ccc(CN2CCN(Cc3ccc4c(c3)OCO4)CC2)cc1	none
CC12C=CC(=O)C=C1CCC1C2CCC2(C)C(=O)CCC12 (centres undefined)	GPR151 activ 5.1 | GPR151 conf act inactive | GPR119 counter inactive
O=c1c2ccccc2nc(/C=C/c2ccccc2)n1-c1ccc(Cl)cc1	GPR151 activ 4.9 | GPR151 conf act inactive | GPR119 counter inactive
O=C(Nc1sc2c(c1C(=O)N1CCOCC1)CCCC2)c1ccccc1Cl	none
CCN1CCN(Cc2cc(Br)cc(OC)c2O)CC1	GPR151 activ 6.6 | GPR151 conf act inactive | GPR119 counter inactive
CCOc1ccc(-n2c(/C=C/c3ccccc3)nc3ccccc3c2=O)cc1	GPR151 activ 6.9 | GPR151 conf act inactive | GPR119 counter inactive
N#Cc1ccc(NC(=O)CN2c3cccc4cccc(c34)S2(=O)=O)cc1Cl	GPR151 activ 5.2 | GPR151 conf act inactive | GPR119 counter inactive
O=C(COc1ccc(Br)cc1)N1CCN(Cc2ccccc2)CC1	none
O=c1oc2ccccc2c(O)c1C(c1ccc2c(c1)OCO2)c1c(O)c2ccccc2oc1=O	GPR151 activ 15 | GPR151 conf act inactive | GPR119 counter inactive
CC(C)C(=O)Nc1ccc(S(=O)(=O)N2CC3CC(C2)c2cccc(=O)n2C3)cc1 (centres undefined)	GPR151 activ 13.1 | GPR151 conf act inactive | GPR119 counter inactive
CC(=O)c1ccc(OCC(=O)N2CCCC(N(C)CCc3ccccc3)C2)cc1 (centres undefined)	GPR151 activ 5.0 | GPR151 conf act inactive | GPR119 counter inactive
COc1ccc(CN2CCN(Cc3ccc(OC)cc3)CC2)cc1	none
CCCCCCCCCCCCCCCC[n+]1ccccc1	TEAD-YAP block 60.0, GPR151 activ 5.0 | GPR151 conf act inactive | GPR119 counter inactive
O=C(Cc1ccccc1)N1CCN(C2CC3CCC2C3)CC1 (centres undefined)	none
CC(C)CN1CCN(Cc2ccccc2OC(F)F)CC1CCO (centres undefined)	none
CN1CCN(Cc2ccc(F)cc2F)CC1	none
CCCCCCC[n+]1ccc(-c2cc[n+](CCCCCCC)cc2)cc1	none
S=P1(c2ccccc2)CCC2(CC1)OCCO2	none
